Laboratory results: PubChem BioAssay (NCATS)
Records with an inconclusive call do not appear. Entries that show only a call come without a potency. Active and inactive are the calls of the source. Calls come from the whole dose curve; as a rule, active = well fitted curve in the direction sought with a large enough effect; inconclusive = small, poorly fitted or top-dose-only effect, or another doubt; inactive = no such curve, though single readings can be large; an effect the other way counts as inactive or inconclusive.

Target: Ubiquitin carboxyl-terminal hydrolase 2 (Homo sapiens) (UniProt O75604)
Assay: qHTS Validation Assay for Inhibitors of Ubiquitin-specific Protease USP2a Using CHOP2 as the Reporter (AID 463106)
Details: USP2a cleavage of CHOP2 reporter, enzymatic; series mostly up to 38.3 µM
In short: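 Fluorescence read-out at Ex 485nm/Em 531nm after 60min RT, following addition of 25nM Ub-CHOP2 plus 25nM reporter substrate to USP2 core (10nM) pretreated 30min with compound. Data normalized to NEM full inhibition; concentration-response curves fitted.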
Potency is the fitted concentration of half-maximal effect.

Chain of Ubiquitin carboxyl-terminal hydrolase 2 (Homo sapiens) (O75604 whole entry, looked up): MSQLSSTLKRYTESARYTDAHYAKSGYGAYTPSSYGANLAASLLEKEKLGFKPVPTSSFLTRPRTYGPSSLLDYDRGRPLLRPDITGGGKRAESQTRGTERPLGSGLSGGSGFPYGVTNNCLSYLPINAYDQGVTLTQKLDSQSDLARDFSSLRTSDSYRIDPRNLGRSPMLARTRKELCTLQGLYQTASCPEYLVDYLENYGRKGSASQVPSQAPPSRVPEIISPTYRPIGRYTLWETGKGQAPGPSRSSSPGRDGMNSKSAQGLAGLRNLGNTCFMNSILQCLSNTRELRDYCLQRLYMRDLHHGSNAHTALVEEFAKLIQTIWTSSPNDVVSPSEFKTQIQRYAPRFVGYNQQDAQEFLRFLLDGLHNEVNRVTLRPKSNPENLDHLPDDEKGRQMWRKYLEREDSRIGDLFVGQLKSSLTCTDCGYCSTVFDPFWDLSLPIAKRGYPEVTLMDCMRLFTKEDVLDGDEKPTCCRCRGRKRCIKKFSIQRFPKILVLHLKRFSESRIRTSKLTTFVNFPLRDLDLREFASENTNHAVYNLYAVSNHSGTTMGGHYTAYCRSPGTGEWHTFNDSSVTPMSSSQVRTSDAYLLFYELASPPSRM

| Compound | Potency |
| --- | --- |
| CCCCCCCC/C=C\CCCCCCCC(=O)NCCc1ccc(O)c(O)c1 | inactive |
| COc1ccc(NC(=O)c2ccc(-c3ccc(-c4noc(C)n4)cc3C)cc2)cc1N1CCN(C)CC1 | inactive |
| CCCC(=O)NCCc1c2n(c3ccc(OC)cc13)CCCc1ccccc1-2 | inactive |
| S=C(S)N1CCCC1 | inactive |
| CC(C)NC[C@H](O)COc1ccc(CC(N)=O)cc1 | inactive |
| COc1cc([C@@H]2c3cc4c(cc3[C@H](O)C3COC(=O)[C@@H]32)OCO4)cc(OC)c1OC (stereo partly specified) | inactive |
| COC(=O)[C@H](NC(=O)c1cc(-c2ccccc2)nc2ccccc12)c1ccccc1 | inactive |
| NC(N)=NC(N)=Nc1ccccc1 | inactive |
| O=c1oc(Cl)c(Cl)c2ccccc12 | inactive |
| CC(C)(C)c1cc(/C=C(\C#N)C(N)=S)cc(C(C)(C)C)c1O | inactive |
| C=C1C(=O)O[C@@H]2[C@H]3O[C@]3(C)CCC=C(C)CC[C@@H]12 | inactive |
| Cc1cccc(C2CN(C)CCc3c2cc(O)c(O)c3Cl)c1 (stereo unspecified) | inactive |
| CN(C)CCCc1cc(C(=O)Nc2ccc(-c3ccncc3)cc2)ccc1O | inactive |
| C=C(C)C1CC=C(C(=O)O)CC1 (stereo unspecified) | inactive |
| Oc1ccc(/C=C/c2ccc(/C=C/c3ccc(O)cc3)c(Br)c2)cc1 | inactive |
| N[C@@H](Cc1ccc(F)cc1)C(=O)O | inactive |
| CCCCCCC/C=C\CCCCCCCCC(=O)O | inactive |
| N#Cc1cc([N+](=O)[O-])c2sc(C(N)=O)[n+]([O-])c2c1 | inactive |

| Compound | Potency |
| --- | --- |
| CCC1(O)CC2CN(CCc3c([nH]c4ccccc34)[C@@](C(=O)OC)(c3cc4c(cc3OC)N(C)C3[C@]45CCN4CC=C[C@@](CC)([C@@H](OC(C)=O)[C@]3(O)C(=O)OC)[C@H]45)C2)C1 (stereo partly specified) | inactive |
| C=C1C[C@@]23CC[C@H]4[C@@](C)(CCC[C@@]4(C)C(=O)OC4OC(CO)C(O)C(O)C4O)[C@@H]2CC[C@]1(OC1OC(CO)C(O)C(O)C1OC1OC(CO)C(O)C(O)C1O)C3 (stereo partly specified) | inactive |
| CCc1ccc2c(-c3cccc(Cl)c3)nc(=O)n(CC)c2n1 | inactive |
| OC[C@H]1O[C@H](n2cnc3c(N[C@H]4CCC[C@@H]4O)ncnc32)[C@H](O)[C@@H]1O | inactive |
| c1ccc2c(c1)CCC[C@H]2Nc1nc2ccccc2[nH]1 | inactive |
| CN(C)S(=O)(=O)c1ccc2c(c1)/C(=C/c1cc3c([nH]1)CCCC3)C(=O)N2 | inactive |
| CNCCc1cnc(CCC(c2ccccc2)c2ccccc2)[nH]1 | inactive |
| COc1cc(/C=C(\C#N)C(=O)c2ccc(O)c(O)c2)cc(I)c1O | 14.7 µM (active) |
| O=C1Cc2c([nH]c3ccc(Br)cc23)-c2ccccc2N1 | inactive |
| CCCC[C@@]1(C2CCCC2)Cc2cc(OCC(=O)O)c(Cl)c(Cl)c2C1=O | inactive |
| COc1ccc(C(=O)NCc2cccnc2)cc1C(=O)NCc1cccnc1 | inactive |
| c1ccc(CN2CCC3(CCCc4ccccc43)CC2)cc1 | inactive |
| O=C(N[C@@H](Cc1ccccc1)C(=O)CCl)OCc1ccccc1 | inactive |
| CC(C)NCC(O)COc1ccc(CC(N)=O)cc1 (stereo unspecified) | inactive |
| CC(C)(C)NCC(O)COc1cccc2[nH]c(=O)[nH]c12 (stereo unspecified) | inactive |
| CC(C)(C)c1ccc(/C=C/C(=O)Nc2ccc3c(c2)OCCO3)cc1 | inactive |
| CN(CC[C@@H](Oc1ccc(C(F)(F)F)cc1)c1ccccc1)CC(=O)O | inactive |
| Nc1nc2ccc(Cl)cc2c2nc(-c3ccco3)nn12 | inactive |

Target: DNA polymerase III PolC-type (Bacillus subtilis (strain 168)) (UniProt P13267)
Assay: qHTS Validation Assay for the Inhibitors of DNA Replication in Gram-Positive Bacteria (AID 485295)
Details: Gram-positive bacterial DNA replication assay; series mostly up to 57.1 µM
In short: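 Inhibition of DNA synthesis by the reconstituted PolC holoenzyme, monitored through PicoGreen staining of dsDNA formed from ssM13Gori, dNTPs and NTPs, with compound preincubation and room-temperature reaction.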

Chain of DNA polymerase III PolC-type (Bacillus subtilis (strain 168)) (P13267 whole entry, looked up): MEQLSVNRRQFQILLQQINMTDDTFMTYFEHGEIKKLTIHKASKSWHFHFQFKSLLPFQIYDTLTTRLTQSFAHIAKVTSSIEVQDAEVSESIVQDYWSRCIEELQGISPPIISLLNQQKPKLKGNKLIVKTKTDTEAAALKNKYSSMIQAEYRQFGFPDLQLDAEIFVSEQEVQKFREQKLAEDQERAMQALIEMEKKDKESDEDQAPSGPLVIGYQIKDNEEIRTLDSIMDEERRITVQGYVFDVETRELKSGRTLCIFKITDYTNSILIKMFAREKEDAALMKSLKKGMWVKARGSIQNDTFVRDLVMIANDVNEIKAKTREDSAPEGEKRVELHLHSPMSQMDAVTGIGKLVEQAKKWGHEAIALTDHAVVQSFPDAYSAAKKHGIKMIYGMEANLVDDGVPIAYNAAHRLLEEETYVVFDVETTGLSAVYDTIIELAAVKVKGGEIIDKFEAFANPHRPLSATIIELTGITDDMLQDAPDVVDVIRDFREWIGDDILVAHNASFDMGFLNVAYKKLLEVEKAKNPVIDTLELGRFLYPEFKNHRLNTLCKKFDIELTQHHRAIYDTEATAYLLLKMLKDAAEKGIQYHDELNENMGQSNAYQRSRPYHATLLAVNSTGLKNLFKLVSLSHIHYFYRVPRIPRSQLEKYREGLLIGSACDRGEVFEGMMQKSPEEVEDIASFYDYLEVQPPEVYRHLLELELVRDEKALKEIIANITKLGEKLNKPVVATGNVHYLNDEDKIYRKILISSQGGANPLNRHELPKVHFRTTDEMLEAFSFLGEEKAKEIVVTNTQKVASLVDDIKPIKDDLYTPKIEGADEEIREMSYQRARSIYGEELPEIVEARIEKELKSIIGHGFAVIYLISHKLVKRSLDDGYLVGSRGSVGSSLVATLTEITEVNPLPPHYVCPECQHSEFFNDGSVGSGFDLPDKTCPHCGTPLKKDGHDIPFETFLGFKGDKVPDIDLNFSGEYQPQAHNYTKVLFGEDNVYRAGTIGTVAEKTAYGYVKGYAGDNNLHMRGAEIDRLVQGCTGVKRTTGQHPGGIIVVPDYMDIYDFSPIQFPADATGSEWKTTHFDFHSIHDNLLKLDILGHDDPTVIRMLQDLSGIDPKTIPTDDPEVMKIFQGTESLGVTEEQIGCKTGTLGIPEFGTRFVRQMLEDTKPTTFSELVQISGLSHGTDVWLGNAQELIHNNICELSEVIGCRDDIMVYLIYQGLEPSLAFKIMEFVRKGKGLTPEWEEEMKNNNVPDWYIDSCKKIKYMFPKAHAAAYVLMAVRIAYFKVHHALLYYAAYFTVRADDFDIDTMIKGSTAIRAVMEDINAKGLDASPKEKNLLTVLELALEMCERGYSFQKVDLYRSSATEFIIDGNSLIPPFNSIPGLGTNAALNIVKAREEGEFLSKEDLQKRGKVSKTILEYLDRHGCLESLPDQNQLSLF

| Compound | Potency |
| --- | --- |
| CCCCCCCC/C=C\CCCCCCCC(=O)NCCc1ccc(O)c(O)c1 | 18.9 µM (active) |
| COc1ccc(NC(=O)c2ccc(-c3ccc(-c4noc(C)n4)cc3C)cc2)cc1N1CCN(C)CC1 | inactive |
| CCCC(=O)NCCc1c2n(c3ccc(OC)cc13)CCCc1ccccc1-2 | inactive |
| S=C(S)N1CCCC1 | inactive |
| CC(C)NC[C@H](O)COc1ccc(CC(N)=O)cc1 | inactive |
| COc1cc([C@@H]2c3cc4c(cc3[C@H](O)C3COC(=O)[C@@H]32)OCO4)cc(OC)c1OC (stereo partly specified) | inactive |
| COC(=O)[C@H](NC(=O)c1cc(-c2ccccc2)nc2ccccc12)c1ccccc1 | inactive |
| COc1cc(/C=C(\C#N)C(=O)Nc2nnc(C(F)(F)F)s2)ccc1OCc1ccc(C(F)(F)F)cc1C(F)(F)F | 10.6 µM (active) |
| O=c1oc(Cl)c(Cl)c2ccccc12 | inactive |
| CC(C)(C)c1cc(/C=C(\C#N)C(N)=S)cc(C(C)(C)C)c1O | inactive |
| C=C1C(=O)O[C@@H]2[C@H]3O[C@]3(C)CCC=C(C)CC[C@@H]12 | inactive |
| Cc1cccc(C2CN(C)CCc3c2cc(O)c(O)c3Cl)c1 (stereo unspecified) | inactive |
| CN(C)CCCc1cc(C(=O)Nc2ccc(-c3ccncc3)cc2)ccc1O | inactive |
| C=C(C)C1CC=C(C(=O)O)CC1 (stereo unspecified) | inactive |
| Oc1ccc(/C=C/c2ccc(/C=C/c3ccc(O)cc3)c(Br)c2)cc1 | inactive |
| N[C@@H](Cc1ccc(F)cc1)C(=O)O | inactive |
| CCCCCCC/C=C\CCCCCCCCC(=O)O | inactive |
| N#Cc1cc([N+](=O)[O-])c2sc(C(N)=O)[n+]([O-])c2c1 | inactive |

| Compound | Potency |
| --- | --- |
| CCC1(O)CC2CN(CCc3c([nH]c4ccccc34)[C@@](C(=O)OC)(c3cc4c(cc3OC)N(C)C3[C@]45CCN4CC=C[C@@](CC)([C@@H](OC(C)=O)[C@]3(O)C(=O)OC)[C@H]45)C2)C1 (stereo partly specified) | inactive |
| C=C1C[C@@]23CC[C@H]4[C@@](C)(CCC[C@@]4(C)C(=O)OC4OC(CO)C(O)C(O)C4O)[C@@H]2CC[C@]1(OC1OC(CO)C(O)C(O)C1OC1OC(CO)C(O)C(O)C1O)C3 (stereo partly specified) | inactive |
| CCc1ccc2c(-c3cccc(Cl)c3)nc(=O)n(CC)c2n1 | inactive |
| OC[C@H]1O[C@H](n2cnc3c(N[C@H]4CCC[C@@H]4O)ncnc32)[C@H](O)[C@@H]1O | inactive |
| CNCCc1cnc(CCC(c2ccccc2)c2ccccc2)[nH]1 | inactive |
| O=C1Cc2c([nH]c3ccc(Br)cc23)-c2ccccc2N1 | inactive |
| CCCC[C@@]1(C2CCCC2)Cc2cc(OCC(=O)O)c(Cl)c(Cl)c2C1=O | inactive |
| COc1ccc(C(=O)NCc2cccnc2)cc1C(=O)NCc1cccnc1 | inactive |
| c1ccc(CN2CCC3(CCCc4ccccc43)CC2)cc1 | inactive |
| O=C(N[C@@H](Cc1ccccc1)C(=O)CCl)OCc1ccccc1 | inactive |
| CC(C)NCC(O)COc1ccc(CC(N)=O)cc1 (stereo unspecified) | inactive |
| CC(C)(C)NCC(O)COc1cccc2[nH]c(=O)[nH]c12 (stereo unspecified) | inactive |
| CC(C)(C)c1ccc(/C=C/C(=O)Nc2ccc3c(c2)OCCO3)cc1 | inactive |
| CN(CC[C@@H](Oc1ccc(C(F)(F)F)cc1)c1ccccc1)CC(=O)O | inactive |
| CC[n+]1c(/C=C/C=C2/N(C)c3ccccc3C2(C)C)sc2ccccc21 | inactive |
| Nc1ccc(-c2nc3ccc(-c4nc5ccc(N)cc5[nH]4)cc3[nH]2)cc1 | 21.2 µM (active) |
| Nc1nc2ccc(Cl)cc2c2nc(-c3ccco3)nn12 | inactive |
